The list is not random: actives were taken first. Their share in the collection is about 5.2%.
GRIN3A LBD mod: NR3A (human) ligand-binding domain modulation | NR3A LBD differential scanning fluorimetry, Tm shift; 0% = protein alone, 100% = glycine-bound protein | actives 2.5% (n = 340,000) | Tm shift relative to glycine control, % at 25 µM;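 active means melting temperature shift of at least 10% of the positive control shift, at one fixed dose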
SKN-1 inh: C. elegans SKN-1 inhibition; AID 624304; inhibition, % at 21.8 µM; actives 0.49% (n = 360,000); C. elegans VP596 Pgst-4::GFP/RFP ratio, acrylamide-induced, 24 h;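 active means interference check ratio from 0.5 to 1.5 plus GFP to RFP signal ratio inhibition reaching or exceeding a fixed threshold, cut at about 30% in these data, passing the limit was not always enough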
NadD inh: blocks S. aureus nicotinate mononucleotide adenylyltransferase | purified NadD enzyme, colorimetric absorbance read-out | inhibition, % at 20 µM | actives 0.78% (n = 360,000) | AID 602399; in the data active means inhibition above about 26%
SMARCA2 act: activators of SMARCA2 function; MG213 cells, MMTV-luciferase reporter, dexamethasone, overnight; activation, % at 9.1 µM; actives 1% (n = 370,000); in the data active means activation above about 7.8%;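 further: 0% = vehicle wells and 100% = reference activator wells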
Vif imaging: inhibitors of HIV Vif. HEK293T cells, Vif self-association by quenched fluorescence, imaging, 24 h. inhibition, % at 7.49 µM. actives 0.35% (n = 340,000); in the data active means inhibition above about 50%, passing the limit was not always enough; inconclusive means no clear call, values can overlap the other calls; inactive means below about 31%
esBAF inh: SWI/SNF esBAF complex inhibition. mouse ES cells, Bmi1-luciferase knock-in reporter, 24 h; 100% = twice the neutral-well signal. actives 2% (n = 350,000). reporter increase, % at 12.5 µM; in the data active means activation above about 40%; inconclusive means no clear call, values can overlap the other calls;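 further: 0% = median of the plate's neutral control wells and 100% = double that signal; a rise in the Bmi1 reporter signal indicates esBAF inhibition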
The depositor's hits bear a star; ? = inconclusive; . = not tested or not shown.

SMILES	GRIN3A LBD mod	SKN-1 inh	NadD inh	SMARCA2 act	Vif imaging	esBAF inh
Cn1c(C(=O)N2CCCC(C(=O)O)C2)cc2sccc21 (stereo unspecified)	-1	-7	2	1	15	8
COc1ccc(/C(N)=N/OC(=O)C2CCCCC2)cc1	2	6	-7	4	9	61*
CC(C)(CNC(=O)c1ccc(-c2ccccc2Cl)o1)N1CCOCC1	-1	6	1	7	4	71*
O=C(NNC(=O)c1cccs1)c1ccncc1	-1	-10	-4	-3	-1	.
COc1cccc(N=C(N)N=C(N)N)c1	1	-5	0	-3	0	-2
COc1ccc(C(=O)CCc2ccccc2)c(O)c1	1	-1	-7	-2	0	.
COc1ccc([N+](=O)[O-])cc1NC(=O)C(C)OC(=O)CSC(C)C(=O)Nc1cc(C)on1 (stereo unspecified)	1	37*	0	-3	.	-6
CC1C=Cc2ccccc2N1C(=O)c1ccccc1 (stereo unspecified)	-1	-11	-5	1	.	7
COc1ccccc1CN1C[C@@H](C)[C@H](OC)CN(C)C(=O)c2cc(NC(C)=O)ccc2OC[C@@H]1C	.	.	.	.	.	-1
O=[N+]([O-])c1ccccc1-c1ccc(C(=S)N2CCCC2)o1	-1	-2	5	0	-2	44*
CN(C(=O)/C=C/c1ccc2c(c1)OCO2)c1ccccc1	-1	13	-7	1	-4	53*
CC(NC(=O)c1c(N)[nH]c(C(=O)c2ccc(Cl)cc2)c1-c1ccc(Br)cc1)c1cccc2ccccc12 (stereo unspecified)	.	.	.	-2	.	.
Nc1c(C(=O)Nc2ccc3c(c2)OCCO3)nnn1Cc1cccc(Cl)c1	.	1	-8	7	-18	55*
O=C(Nc1ccc2oc(-c3ccccc3)nc2c1)C1CCCO1 (stereo unspecified)	-8	5	-6	5	-5	.
O=C(/C=C/c1c(F)cccc1Cl)Nc1ccncc1	-8	5	-7	1	-14	62*
O=C(Nc1ccc(Cl)cc1F)c1cc(S(=O)(=O)N2CCCCC2)ccc1F	13*	12	1	-3	-15	11
CC(=O)c1cccc(NS(=O)(=O)c2ccc3c(c2)oc(=O)n3C)c1	-1	37*	-4	-3	-2	2
O=C(N/N=C/c1ccncc1)c1nc2ccccc2c(=O)[nH]1	0	1	-2	1	-6	.
O=C1S/C(=C\c2cccs2)C(=O)N1c1ccc(O)cc1	0	-1	-23	7	4	50*
O=C(C[C@@H]1CC[C@H](NC(=O)c2ccncc2)[C@@H](CO)O1)NCC1CC1	.	.	.	.	.	-5
COCC(=O)N(C)C[C@H]1Oc2cc(-c3ccc(C)cc3)ccc2S(=O)(=O)N([C@@H](C)CO)C[C@@H]1C	.	.	.	.	.	-6
Cn1ccnc1SCC(=O)Nc1ccc(SC(F)F)cc1	0	-7	-4	2	-3	82*
Cn1ccc(-c2ccccc2)n1	1	-2	-2	-1	-2	12
Clc1ccc(Cn2nnc(-c3ccc(CN4CCOCC4)cc3)n2)cc1	2	30	-4	-4	-15	52*
CC(C)NC(=O)N(C)C[C@H]1OCCCC[C@H](C)Oc2ccc(NC(=O)Nc3ccc(F)cc3)cc2C(=O)N([C@H](C)CO)C[C@@H]1C	.	.	.	.	.	-7
SMILES	GRIN3A LBD mod	SKN-1 inh	NadD inh	SMARCA2 act	Vif imaging	esBAF inh
O=C1NN(c2ccccc2)C(=O)/C1=C\c1cccn1-c1ccc(Cl)c([N+](=O)[O-])c1	-1	4	42*	1	32	11
O=C(Nc1ccc2oc(-c3ccccc3)nc2c1)c1ccc2c(c1)OCCO2	8	10	-2	-4	-9	25
COc1cc(C=C2C(=O)c3ccccc3C2=O)ccc1O	0	-16	-6	-2	-3	1
COc1cccc(NC(=O)CN(C)C(=O)c2cc(-c3cccc(Br)c3)nc3ccccc23)c1	18*	-3	7	0	-4	6
COc1ccc(-c2[nH]c(-c3ccc(Cl)cc3)nc2SCC(=O)Nc2nccs2)cc1	11*	-1	5	-4	.	-3
O=C(c1ccc(-c2ccccc2Cl)o1)N1CCCCCCC1	-1	0	-6	3	-6	54*
CC(C)c1ccc(C(O)c2cnc(C(C)C)n2C)cc1 (stereo unspecified)	-1	-4	2	-2	-16	73*
Cc1ccccc1N(C(=O)Cc1cccs1)C(C(=O)NCC1CCCO1)c1cccnc1 (stereo unspecified)	-5	10	1	1	-1	-1
O=C(c1ccc(Cl)cc1)N1CCc2ccccc21	-3	-2	-6	1	-3	14
Cc1ccc(O)c(C(=O)CC(=O)c2ccc(Cl)cc2)c1	1	16	1	2	-8	35
Clc1ccc2nc(-c3ccc(Cl)nc3)[nH]c2c1	.	6	-4	6	-2	58*
Cc1cn(S(=O)(=O)c2ccc(Br)cc2)cn1	0	20	-5	-2	-1	1
CC(C)NC(=O)c1sc2nc(-c3cccs3)cc(-c3cccs3)c2c1N	-5	.	.	1	.	.
Cc1ccsc1C(=O)OCC(=O)NCCNC(=O)COC(=O)c1sccc1C	0	-6	0	-1	.	-5
COc1ccc(/C=N/NC(=O)c2ccn[nH]2)cc1CSc1ccccn1	-21	16	-2	5	4	45*
CNc1nc(Cl)nc(Nc2ccccc2)n1	-2	1	-9	-3	8	.
Cc1cc(=O)oc2cc(NC(=O)c3ccc(OC(F)F)cc3)ccc12	2	-11	-1	-3	16	57*
O=C(NNC(=O)c1cc(-c2ccccc2)nc2ccccc12)c1csc(N2CCOCC2)n1	-2	-36	16	-2	13	2
O=C(N/N=C/c1ccc([N+](=O)[O-])s1)c1ccccc1Br	-1	0	6	-10	89*	-65
O=C(NCC1CCCO1)c1cc2ccccc2o1 (stereo unspecified)	-1	-23	-4	5	9	44*
Cc1ccccc1Nc1nc(NCc2ccco2)c2ccccc2n1	-4	-3	-9	-4	12	?

Bioassay records from PubChem.
